Compound activity (PubChem)
ABCB6 inh MLPCN: inhibitors of human ABC transporter ABCB6. Q9NP58. K562-ABCB6 porphyrin accumulation, flow cytometry, 1 h; active compounds read low. fluorescence ratio to DMSO, % at 10 µM. 0.19% of 360,000 active. AID 602162;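 active = fluorescence ratio to DMSO below 75%, the collection mean minus 3 SD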;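 also: signal is porphyrin accumulated inside mitochondria; 100% equals median channel fluorescence of DMSO control wells; lower ratio means ABCB6 inhibition with less porphyrin fluorescence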
Granule exo inh: lytic granule exocytosis inhibition. 0.66% of 360,000 active. TALL-104 LAMP-1 surface exposure, flow cytometry; cells stimulated with thapsigargin and PMA. inhibition, % at 10 µM. AID 651702;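 active = inhibition above about 55%, limit read from the data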
VLA-4 inh: inhibition in a human VLA-4 binding assay; VLA-4 expressing cells, ligand binding flow cytometry; inhibition, % (about 7 µM as worked out from the volumes in the protocol); 0.2% of 330,000 active; in the data active = inhibition above about 50%
Rev-erbA mod: Rev-erb alpha (human) modulation. Rev-erbα–FITC-DNA binding, fluorescence polarization, 90 min. 0.79% of 370,000 active. P20393. activity, % at 10 µM;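 active = activity above about 14%, limit read from the data; passing the limit was not always enough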;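 also: 0% = DMSO wells with 35 nM protein and 100% = DMSO wells with 750 nM protein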
Target sequence (P20393 whole entry, looked up): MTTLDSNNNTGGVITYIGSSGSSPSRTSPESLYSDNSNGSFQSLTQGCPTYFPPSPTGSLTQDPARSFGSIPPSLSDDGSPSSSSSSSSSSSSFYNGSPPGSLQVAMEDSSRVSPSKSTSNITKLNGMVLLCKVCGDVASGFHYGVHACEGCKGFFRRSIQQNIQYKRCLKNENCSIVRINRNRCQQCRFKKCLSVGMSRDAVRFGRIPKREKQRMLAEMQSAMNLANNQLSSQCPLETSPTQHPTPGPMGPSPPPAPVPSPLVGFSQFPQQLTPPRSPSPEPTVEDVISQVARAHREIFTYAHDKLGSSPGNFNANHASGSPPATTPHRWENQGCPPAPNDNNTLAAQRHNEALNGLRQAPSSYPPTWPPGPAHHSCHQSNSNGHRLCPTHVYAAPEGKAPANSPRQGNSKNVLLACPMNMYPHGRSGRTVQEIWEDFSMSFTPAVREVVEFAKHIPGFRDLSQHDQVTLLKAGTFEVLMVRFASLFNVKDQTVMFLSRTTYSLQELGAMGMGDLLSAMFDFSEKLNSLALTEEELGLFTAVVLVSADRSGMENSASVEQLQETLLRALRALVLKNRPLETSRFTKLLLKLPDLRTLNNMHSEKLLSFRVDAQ
PG9 Ab binder: binds the HIV-1 gp120 antibody PG9; TR-FRET gp120-PG9 antibody binding; inhibition, % at 6.7 µM; 0.43% of 360,000 active; AID 624416; in the data active = inhibition above about 8.5%
Rev-erbA confirm: Rev-erb alpha (human) modulation, hit confirmation; shares compounds with Rev-erbA mod; Rev-erb alpha FITC-DNA binding, fluorescence polarization, 90 min; activation, % at 25 µM; 61% of 3,000 active;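 active = activation at or above a set limit, or at least 3 SD above the negative control mean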;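 also: 0% = 35 nM protein with DMSO and 100% = 750 nM protein high control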
RORg DNA counter: counter-screen for Rev-erb alpha modulators: RORgamma DNA binding; shares compounds with Rev-erbA mod; purified RORgamma protein-FITC-DNA binding, fluorescence polarization; IC50, µM; 8% of 910 active;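 active = Compounds whose fitted half-maximal concentration for disrupting protein-DNA binding is below 10 micromolar; the record names Rev-erb in its text, so the target is in doubt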
An asterisk follows results filed as active. Only some compounds are listed: those with a hit (about 2% of all), similar ones and a draw of the others.

Cc1cc(Br)cn2c(Cc3ccccc3)c(-c3cccc(Cl)c3)nc12 was read as ABCB6 inh MLPCN 117, Granule exo inh -7, Rev-erbA mod 19*, PG9 Ab binder 5 and Rev-erbA confirm 16*.
COC(=O)CC1CCc2cc(C)cc(C(=O)CC(C)C)c2O1 (configuration not stated) was read as Rev-erbA mod -4.
`CC1CCN(c2ccc(C(=O)O)cc2NS(=O)(=O)c2cccc3cccnc23)CC1` gave Rev-erbA mod -5.
Cc1cc2c(c(=O)o1)[C@@]1(C(=O)N(C)c3ccccc31)C1=C(CC3(CCCCC3)OC1=O)O2 was read as Rev-erbA mod 1 and PG9 Ab binder 2.
CCSC1=N/C(=C\C=C2/Oc3ccccc3N2CC)C(=O)S1 was read as ABCB6 inh MLPCN 221, Granule exo inh -6, VLA-4 inh -349, Rev-erbA mod 50*, PG9 Ab binder -3, Rev-erbA confirm 46* and RORg DNA counter >40.
`O=C1N(c2ccccc2)CC2CC(c3ccccc3)N3CCCC123` (configuration not stated) gave Rev-erbA mod 1.
Cc1ccc2oc(C(=O)N(C)Cc3ccon3)c(C)c2c1 was read as ABCB6 inh MLPCN 97, Granule exo inh 0, VLA-4 inh 4, Rev-erbA mod 0 and PG9 Ab binder -2.
`COc1ccccc1C1CC(=O)NC(C)=C1C(=O)OC(C)C` (configuration not stated) gave ABCB6 inh MLPCN 103, Granule exo inh -1, VLA-4 inh -5, Rev-erbA mod 22*, PG9 Ab binder 0 and Rev-erbA confirm 2.
For CCN(CC)c1ccc2cc(C=O)c(=O)oc2c1 the results were ABCB6 inh MLPCN 141, Granule exo inh 1, VLA-4 inh -48, Rev-erbA mod 90*, PG9 Ab binder -7, Rev-erbA confirm 74* and RORg DNA counter >40.
CCOc1ccc(C(=O)/C=C/Nc2ccc(S(=O)(=O)Nc3cc(C)nc(C)n3)cc2)cc1 was read as VLA-4 inh -4, Rev-erbA mod 20*, PG9 Ab binder -1 and Rev-erbA confirm 1.
Cc1cc(C)nc(NS(=O)(=O)c2ccc(N/C=C/C(=O)c3ccc(Cl)c(Cl)c3)cc2)n1 was read as ABCB6 inh MLPCN 99, Granule exo inh 1, VLA-4 inh 11, Rev-erbA mod 32*, PG9 Ab binder -4 and Rev-erbA confirm 19*.
COc1cccc(-c2nnc(SCC(=O)Nc3ccc(Oc4ccccc4)cc3)n2Cc2ccco2)c1 was read as Rev-erbA mod 3.
Screening Cc1ccc2nc(-c3ccc(NC(=O)CSc4nnc(Cc5cccs5)n4C)cc3)sc2c1 returned Rev-erbA mod 43* and Rev-erbA confirm 25*.
For CCOC(=O)c1ccccc1NC(=O)c1n[nH]c(=O)c2ccccc12 the results were ABCB6 inh MLPCN 86, Granule exo inh -1, VLA-4 inh -9, Rev-erbA mod 53*, PG9 Ab binder 0 and Rev-erbA confirm 25*.
Screening O=C(NCc1ccc(F)cc1)C1CCCN(c2nc3ccsc3c(=O)s2)C1 (configuration not stated) returned ABCB6 inh MLPCN 99, Granule exo inh -2, VLA-4 inh -1, Rev-erbA mod 20*, PG9 Ab binder 1 and Rev-erbA confirm 17.
CC1=C(C(=O)OCc2ccccc2)C(/C=C/c2ccccc2)NC(=S)N1 (configuration not stated) was read as ABCB6 inh MLPCN 92, Granule exo inh 21, VLA-4 inh 25, Rev-erbA mod 8 and PG9 Ab binder 2.
CC(C)CCn1c(SCC(=O)NC2CCS(=O)(=O)C2)nc2cc(Cl)ccc2c1=O (configuration not stated) was read as ABCB6 inh MLPCN 97, Granule exo inh 4, VLA-4 inh 0, Rev-erbA mod 21*, PG9 Ab binder 5 and Rev-erbA confirm 21*.
Screening O=C(NCCO)[C@H](Cc1ccccc1)NC1(C(=O)NCCN2CCOCC2)CCCCC1 returned Rev-erbA mod 5.
Screening CCCC(=O)N1CCC[C@]2(CC[C@H](CCC(=O)OCC)O2)C1 returned Rev-erbA mod -3.
O=c1[nH]c(-c2ccccc2F)nc2c1sc(=S)n2Cc1ccccc1 was read as ABCB6 inh MLPCN 105, Granule exo inh 3, VLA-4 inh -4, Rev-erbA mod 24*, PG9 Ab binder -3 and Rev-erbA confirm 2.
COC(=O)C1=C(NC(=O)COc2ccc(Cl)cc2Cl)CCS1 was read as ABCB6 inh MLPCN 124, Granule exo inh -2, VLA-4 inh 4, Rev-erbA mod -1 and PG9 Ab binder 0.
NC(=O)c1ncn([C@@H]2O[C@H](C(=O)N[C@H](Cc3ccccc3)C(=O)N3CCN(c4ccc(Cl)cn4)CC3)[C@@H](O)[C@H]2O)n1 was read as Rev-erbA mod -5 and PG9 Ab binder -1.
For COc1ccc(OC)c(NC(=O)C2CCN(c3cc(-c4ccccc4)nc4ncnn34)CC2)c1 the results were ABCB6 inh MLPCN 83, Granule exo inh 0, VLA-4 inh -7, Rev-erbA mod 35*, PG9 Ab binder -2 and Rev-erbA confirm 17.
`CCN(CC)C(=O)Cn1c(=O)n(C)c2ccccc21` gave ABCB6 inh MLPCN 95, Granule exo inh 2, VLA-4 inh -6, Rev-erbA mod 0 and PG9 Ab binder 1.
For COc1cc(CCC(=O)OCC(=O)NCC2CCCCC2)cc(OC)c1OC the results were ABCB6 inh MLPCN 98, Granule exo inh -1, VLA-4 inh -2, Rev-erbA mod 16*, PG9 Ab binder -1 and Rev-erbA confirm 3.
`CO/N=C(/C(=O)N[C@H]1C(=O)N2C(C(=O)O)=C(COC(N)=O)CSC12)c1ccco1` (some centres not stated) gave Rev-erbA mod 1.
For NC(=O)SCC(=O)Nc1ccc(Cl)c(Cl)c1 the results were ABCB6 inh MLPCN 96, Granule exo inh 3, VLA-4 inh -11, Rev-erbA mod -4 and PG9 Ab binder -3.
CCOc1nc(-c2ccccc2)c2cc(Br)ccc2n1 was read as ABCB6 inh MLPCN 97, Granule exo inh -12, VLA-4 inh 6, Rev-erbA mod 27*, PG9 Ab binder 1 and Rev-erbA confirm 15.
NC(=O)COC(=O)c1cc(S(=O)(=O)N2CCOCC2)ccc1N1CCCCC1 was read as ABCB6 inh MLPCN 96, Granule exo inh -2, VLA-4 inh -3, Rev-erbA mod -5 and PG9 Ab binder 1.
`COc1ccc(-c2nnc(-c3ccc(N(C)C)cc3)o2)cc1` gave ABCB6 inh MLPCN 98, Granule exo inh -2, VLA-4 inh 6, Rev-erbA mod -2 and PG9 Ab binder 0.
C[C@@H]1C=CCCO[C@]12C(=O)N(CC1CC1)c1cccc(Br)c12 was read as Rev-erbA mod 13*, PG9 Ab binder 1 and Rev-erbA confirm -2.
`Cc1cc(C)cc(-n2c(SC(C)C(=O)NCc3ccc4c(c3)OCO4)nc3ccccc3c2=O)c1` (configuration not stated) gave ABCB6 inh MLPCN 99, Granule exo inh -4, VLA-4 inh 4, Rev-erbA mod -2 and PG9 Ab binder -2.
